Tgondii IFNg = T. gondii growth inhibition under IFN-gamma | Toxoplasma gondii growth in IFN-gamma-treated host cells; active compounds read low | activity change, negative = inhibition, % (no concentration beside the values) | 3.8% of 69,000 active; in the data active means activity change below about -70%, passing the limit was not always enough;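 further: host cells are HeLa cells infected with Toxoplasma gondii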
Active calls of the source: *; ! = not confirmed by another sample. The full list was thinned out, with hits kept by preference.

SMILES	Tgondii IFNg
COc1ccc(-c2nc3ccc(C4=NNC(=O)CC4C)cc3[nH]2)cc1 (stereo not given)	28.8
Cc1ccc(S(=O)(=O)Nc2ccc3c(c2)C(=O)N([C@@H](C)CO)C[C@H](C)[C@@H](CN(C)S(=O)(=O)c2cccs2)OCCCC[C@@H](C)O3)cc1	-90.4*
C=CCOC1C2CCC1N(S(=O)(=O)c1ccccc1)CCO2 (stereo not given)	2.5
COc1cc(C(F)(F)F)nc2ccc(C#CCOC(=O)Nc3cccc(Cl)c3)cc12	-108.7*
Fc1ccc(CN2CCC(c3nc4ccc(N5CCCC5)cn4n3)CC2)cc1	-2.7
CC1=C(C(=O)NCCCN2CC(C)CC(C)C2)C2(CCCCCC2)OC1=O (stereo not given)	58.3
COCCN1C(=O)CCc2cc(NC(=O)c3ccc4c(c3)OCO4)ccc21	-39.0
Cc1oc2c(O)c(O)ccc2c(=O)c1-c1ccccc1	43.3
Cn1ccnc1CN1CC[C@@H](O)[C@@H]1Cc1cccnc1	-5.0
O=C(Nc1cccc(Cn2cncn2)c1)c1cc(-c2ccccn2)nc2ccccc12	-28.6
COc1cccc(NC(=O)Nc2ccc3c(c2)C(=O)N(C)C[C@H](OC)[C@H](C)CN[C@H](C)CO3)c1	73.4
Cc1ccc(NC(=O)CN2CCC3(CC2)N=C(c2ccc(C(C)(C)C)cc2)C(=O)N3)cc1C	-76.2*
CCn1c(=O)c(-c2nc(-c3ccc(Br)cc3)no2)c(O)c2ccccc21	10.6
O=C(NC1CCC1)[C@H]1C[C@H]2CN(Cc3ccccc3)C[C@H]1O2	18.3
O=C(c1cccnc1)N1CCC2(CC1)Nc1ccc(Cl)cc1-n1cccc12	66.8
COc1ccc(CNC(=O)C2CC(=O)N=C(N)S2)cc1 (stereo not given)	31.2
Cc1ccc(CN2CC[C@@H]3CO[C@H](CNC(=O)C4CC4)[C@@H]3C2)o1	-1.3
Cc1cccc(N2C[C@H]3CN(c4cnn(C)c4)C(=O)[C@@H]3C2)n1	21.9
Cc1noc(C)c1NC(=O)Nc1ccc2c(c1)C(=O)N([C@H](C)CO)C[C@H](C)[C@@H](CN(C)S(=O)(=O)c1cccs1)OCCCC[C@@H](C)O2	156.9
Nc1ccc(OCCN2CCCCCC2)cc1	9.8
Cn1nc(CNc2ncccn2)c2c1CN(C(=O)c1ccccc1F)CC2	-105.5*
CC1(C)C(=O)C=C[C@@]2(C)C1C=C[C@]1(C)C2CC[C@@]2(C)[C@H](c3ccoc3)OC(=O)[C@H]3O[C@]321 (stereo not given in full)	-85.7*
O=C(Oc1cccc2cccnc12)c1ccccc1	8.7
Cc1ccc(S(=O)(=O)N2CCC3(CC2)NCCN=C3NCc2ccccc2F)cc1C	16.6
O=c1cc(N2CCOCC2)nc2c3ccccc3ccn12	-2.1
SMILES	Tgondii IFNg
Cc1oc(-c2ccccc2)nc1Cn1ccn2nc(-c3ccc4c(c3)OCO4)cc2c1=O	-15.2
Cc1cnn(Cc2nc(-c3ccc(NC(=O)c4ccc(Cl)cc4)cc3)oc2C)c1	-86.9*
C[C@@H]1CN([C@H](C)CO)S(=O)(=O)c2ccc(C#Cc3cccc(F)c3)cc2O[C@H]1CN(C)S(=O)(=O)c1cn(C)cn1	-68.0
Clc1ccc(CNc2nc(SCc3ccccc3Cl)nc3ccccc23)cc1	29.7
Cc1ccc2c(c1)cc(S(=O)(=O)c1ccccc1)c(=O)n2CC(=O)NCCC(C)C	-29.3
COc1ccc(OC)c(NC(=O)N2CCc3nc(-c4ccccc4)sc3C2)c1	12.7
CC1(C)CC[C@]2(C(=O)O)CC[C@]3(C)C(=CC[C@@H]4[C@@]5(C)CC[C@H](O)C(C)(C)[C@@H]5CC[C@]43C)[C@@H]2C1	-72.0*!
O=C(NCCc1ccc(Cl)cc1)C(c1ccccc1)c1ccccc1	-10.8
Cc1ccc2c(c1)oc(=O)n2CCNC(=O)CC1(C)C(=O)N=C2C=CC=CN21 (stereo not given)	-0.1
COc1cccc(C(=O)NCCc2csc(-c3cccc(C)c3)n2)c1	365.9
O=C(NCCc1cccnc1)c1ccn(-c2ccc3ccc(-c4ccccc4)cn23)n1	8.0
O=C1CCC2C(CCN2Cc2ccc(F)cc2)N1CC1CCOCC1 (stereo not given)	1.2
C[C@@H]1CN([C@@H](C)CO)C(=O)c2c(c3ccccc3n2C)-c2ccccc2CO[C@H]1CN(C)Cc1cccc(C(F)(F)F)c1	-66.0
Clc1ccc(CSc2nc(NCc3ccccc3)c3ccccc3n2)cc1	-71.8*
O=C(c1ccncc1)N1CCCC2(CCCN2Cc2ccc(Cl)cc2)C1 (stereo not given)	-7.6
Cc1ccc(C2CCCN2C(=O)CC2CCN(C(=O)C(C)C)CC2)cc1C (stereo not given)	-6.7
CN(CCNc1nc(-c2ccccc2)nc2c1CCNC2)S(C)(=O)=O	-17.8
Cc1ccc(C2c3[nH]c4ccccc4c3CCN2C(=O)c2ccccc2Cl)cc1 (stereo not given)	-118.1*
COc1ccc(Cl)cc1C(=O)NCCc1sc(-c2cccc(F)c2)nc1C	3.9
CC(C)Nc1cc(-c2cc(Cl)c3c(c2)CC(CN)O3)ncn1 (stereo not given)	2.3
Cc1cccc(Nc2nc(-c3nnc(-c4ccccc4)o3)nc3ccccc23)c1	0.2
Cc1ccc(SC(=O)c2cc(C)n(-c3c(Cl)cc(Cl)cc3Cl)n2)cc1	-100.0*
COCCN1C(=O)CCc2cc(NS(=O)(=O)c3ccc(C)c(F)c3)ccc21	-5.9
CC1CC(C)CN(C(=O)c2nc(-c3cccc(F)c3)n3c2CCCCC3)C1 (stereo not given)	-54.0
CCCCNC(=O)c1cncc(N(C)S(=O)(=O)c2ccc(C)cc2)c1	13.2
CC1CCN(S(=O)(=O)c2ccc3c(c2)CCC(=O)N3CC(=O)Nc2ccc3c(c2)OCO3)CC1	-18.4
CCC(C)(C)NC(=O)Cn1ncc2c(N3CCN(c4ccccn4)CC3)ncnc21	86.5

Assay outcomes as filed in PubChem BioAssay.
